From PubChem BioAssay (Tox21)
Where “and” joins values, the source holds several entries; their conditions need not be identical. Equal values may be shown once. Records with an inconclusive call do not appear. More than one record can exist for a structure, and the calls need not agree. Calls of active or inactive are those of the source. Unless noted, the call rests on the fitted dose curve; in most records, active means well fitted curve in the direction sought with a large enough effect in the repeat runs; inconclusive means weak or mixed curves; inactive means no such curve, though single readings can be large; an effect the other way counts as inactive or inconclusive.

What was measured:
[1] = A CellTox Green Cytotoxicity Assay to monitor cytotoxicity in HepG2 cells - 8 hour (AID 1224890); further: nearly all actives have a fitted effect of over 45% in size; further: potency means the concentration at half of the fitted maximal effect
Outline: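 HepG2, 600 cells/well premixed w/ CellTox Green; 5 h settle, 37 C/5% CO2; pintool cpd add (DMSO); 37 C, 40 h; fluorescence read at 0, 8, 16, 24, 32, 40 h.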

[2] = qHTS assay to identify small molecule antagonists of the estrogen receptor alpha (ER-alpha) signaling pathway using the BG1 cell line in the presence of 0.1 nM 17-beta-estradiol - cell viability counter screen (AID 1259241); further: nearly all actives have a fitted effect of over 40% in size; further: potency means the concentration at half of the fitted maximal effect
Outline: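 Viability in VM7Luc4E2 cells after 22 hr compound exposure under 0.1 nM 17beta-estradiol stimulation, by CellTiter-Fluor.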

[3] = qHTS assay to identify small molecule antagonists of the androgen receptor (AR) signaling pathway using the MDA cell line in the presence of 0.5 nM R1881 - cell viability counter screen (AID 1259242); further: nearly all actives have a fitted effect of over 45% in size; further: potency means the concentration at half of the fitted maximal effect
Outline: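 Live-cell protease fluorescence, CellTiter-Fluor, 30 min at 37C. Cells: MDA-kb2, 3,000/well, preincubated 5 hr. Compounds plus 0.5 nM R1881 final, 16 hr, 37C, 0% CO2.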

[4] = biological target: Androgen receptor (Homo sapiens) (UniProt P10275); assay: qHTS assay to identify small molecule antagonists of the androgen receptor (AR) signaling pathway using the MDA cell line in the presence of 0.5 nM R1881 (AID 1259243); further: nearly all actives have a fitted effect of over 50% in size; further: potency means the concentration at half of the fitted maximal effect
Chain of Androgen receptor (Homo sapiens) (P10275 whole entry, looked up): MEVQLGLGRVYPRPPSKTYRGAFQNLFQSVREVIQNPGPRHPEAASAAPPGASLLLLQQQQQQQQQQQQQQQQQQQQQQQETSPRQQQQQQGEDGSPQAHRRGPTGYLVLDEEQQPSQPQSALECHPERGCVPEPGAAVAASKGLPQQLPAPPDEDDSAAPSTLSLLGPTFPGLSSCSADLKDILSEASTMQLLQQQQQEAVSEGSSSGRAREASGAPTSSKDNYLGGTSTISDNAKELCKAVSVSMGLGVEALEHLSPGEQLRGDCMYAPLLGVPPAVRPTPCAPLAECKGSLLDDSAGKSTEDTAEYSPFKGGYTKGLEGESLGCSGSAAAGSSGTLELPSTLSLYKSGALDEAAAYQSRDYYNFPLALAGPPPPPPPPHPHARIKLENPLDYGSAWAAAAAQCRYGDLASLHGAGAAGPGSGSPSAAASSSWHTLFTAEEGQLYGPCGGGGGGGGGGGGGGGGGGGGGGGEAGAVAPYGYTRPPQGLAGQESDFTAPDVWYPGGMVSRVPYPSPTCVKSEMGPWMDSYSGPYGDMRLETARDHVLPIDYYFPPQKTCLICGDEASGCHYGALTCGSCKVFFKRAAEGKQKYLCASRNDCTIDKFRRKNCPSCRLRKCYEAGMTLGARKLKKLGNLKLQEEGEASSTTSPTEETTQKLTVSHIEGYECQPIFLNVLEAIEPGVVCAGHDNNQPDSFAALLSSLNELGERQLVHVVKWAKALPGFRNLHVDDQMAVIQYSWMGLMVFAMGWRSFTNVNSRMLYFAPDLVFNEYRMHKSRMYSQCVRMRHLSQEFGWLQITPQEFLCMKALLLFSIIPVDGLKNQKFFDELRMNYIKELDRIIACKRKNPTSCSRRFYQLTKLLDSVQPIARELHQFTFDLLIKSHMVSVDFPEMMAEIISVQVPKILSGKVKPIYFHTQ
Outline: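 MDA-kb2, MMTV-luc (AR/GR elements); 3,000 cells/well; cpd + 0.5 nM R1881 final; 16 hr 37C, 0% CO2; ONE-Glo 30 min RT; luminescence.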

[5] = biological target: Estrogen receptor (Homo sapiens) (UniProt P03372); assay: qHTS assay to identify small molecule antagonists of the estrogen receptor alpha (ER-alpha) signaling pathway using the BG1 cell line in the presence of 0.1 nM 17-beta-estradiol (AID 1259244); further: nearly all actives have a fitted effect of over 50% in size; further: potency means the concentration at half of the fitted maximal effect
Chain of Estrogen receptor (Homo sapiens) (P03372 whole entry, looked up): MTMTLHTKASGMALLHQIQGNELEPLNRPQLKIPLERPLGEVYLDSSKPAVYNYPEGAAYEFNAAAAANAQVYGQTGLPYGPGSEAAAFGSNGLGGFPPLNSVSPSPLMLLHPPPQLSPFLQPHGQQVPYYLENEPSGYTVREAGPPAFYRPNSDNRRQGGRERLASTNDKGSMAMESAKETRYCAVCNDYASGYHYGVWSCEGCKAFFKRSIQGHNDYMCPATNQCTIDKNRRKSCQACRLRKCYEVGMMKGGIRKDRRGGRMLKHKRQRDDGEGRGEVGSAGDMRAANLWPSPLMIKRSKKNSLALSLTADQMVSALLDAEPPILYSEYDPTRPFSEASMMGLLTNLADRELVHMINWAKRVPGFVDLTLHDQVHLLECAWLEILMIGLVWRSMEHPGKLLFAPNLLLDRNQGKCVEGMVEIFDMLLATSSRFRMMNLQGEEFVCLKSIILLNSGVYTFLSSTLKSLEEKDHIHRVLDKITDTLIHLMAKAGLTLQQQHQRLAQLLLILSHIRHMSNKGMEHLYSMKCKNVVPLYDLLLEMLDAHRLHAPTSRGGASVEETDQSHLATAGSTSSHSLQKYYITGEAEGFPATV
Outline: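 Luminescence after ONE-Glo (30 min, room temperature) measured ERE-luciferase activity in VM7Luc4E2 cells treated 22 h with compound and 0.1 nM final 17beta-estradiol as stimulator.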

[6] = qHTS assay to identify small molecule HDAC inhibitors (AID 1259364); further: potency means the concentration at half of the fitted maximal effect;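 further: wild-type HCT-116 cells with endogenous class I/II HDAC activity; nearly all actives have a fitted effect of over 45% in size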
Outline: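 HCT-116 (wild type), 1,500 cells/well, overnight; compound 2 hr 37C 5% CO2; HDAC-Glo I/II reagent 30 min RT; luminescence readout.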

[7] = qHTS assay to identify small molecule HDAC inhibitors - cell viability counter screen (AID 1259365); further: series mostly up to about 92 µM; nearly all actives have a fitted effect of over 50% in size
Outline: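 Cytotoxicity was gauged in wild-type HCT-116 cells after a brief 2hr treatment with DMSO-dissolved compounds at 37C and 5% CO2, using CellTiter-Glo luminescence developed for 30min at room temperature.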

[8] = qHTS assay to identify small molecule agonists of the sonic hedgehog signaling (Shh) pathway - cell viability counter screen (AID 1259366); further: nearly all actives have a fitted effect of over 50% in size; further: potency means the concentration at half of the fitted maximal effect
Outline: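 Stable Gli1-Luc NIH/3T3 clone, 2,000 cells/well. Compound exposure 24hr at 37C. Read-out: CellTiter-Fluor fluorescence.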

[9] = qHTS assay to identify small molecule antagonists of the sonic hedgehog signaling (Shh) pathway - cell viability counter screen (AID 1259367); further: nearly all actives have a fitted effect of over 55% in size; further: potency means the concentration at half of the fitted maximal effect
Outline: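 Tox21 library chemicals were tested on a Gli1-Luc NIH/3T3 clone (2,000 cells/well) stimulated by conditioned medium; viability was quantified as fluorescence from CellTiter-Fluor reagent added at 23 hr.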

[10] = qHTS assay to identify small molecule phospholipidosis (PLD) inducers (AID 1259344; active means well fitted curve in the direction sought with a large enough effect; an effect the other way counts as inactive or inconclusive)
Outline: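 Image-based: LipidTOX Red pit count/intensity per well and per cell; HepG2, 24 h compound at 37 C, PFA fixation, Hoechst counterstain.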

Measured: Potency

COP(=O)(OC)OC
inactive: [1] | [2] | [3] | [5] | [6] | [7] | [8] | [9]
61.6 µM (active) and inactive: [4]

O=[N+]([O-])c1ccc(O)c([N+](=O)[O-])c1
active: [2] 30.8 µM and 27.3 µM | [3] 24.4 µM and 27.3 µM | [4] 30.8 µM and 54.5 µM | [6] 30.8 µM and 27.3 µM | [9] 48.8 µM
inactive: [1] | [7]

COP(=S)(OC)Oc1cc(Cl)c(Cl)cc1Cl
54.1 µM (active) and inactive: [4]
inactive: [1] | [2] | [3] | [5] | [10] | [7] | [8] | [9]

C=C(C)C(=O)OCC1CO1 (stereo not given)
inactive: [1] | [2] | [3] | [5] | [6] | [7] | [9]

CCCCC(CC)COC(=O)Cl (stereo not given)
inactive and 38.9 µM (active): [1]
inactive: [2] | [3] | [6] | [7] | [9]

CCOC(=S)S
active: [9] 30.6 µM and 25.9 µM
inactive: [1] | [2] | [3] | [6] | [7]

CC(C)(c1cc(Cl)c(O)c(Cl)c1)c1cc(Cl)c(O)c(Cl)c1
inactive: [1] | [2] | [3] | [7] | [8] | [9]

c1ccc(NNc2ccccc2)cc1
inactive: [1] | [2] | [3] | [7] | [9]

NNC(=S)NN
inactive: [1] | [2] | [3] | [6] | [7] | [9]

O=P(Oc1ccccc1)(Oc1ccccc1)Oc1ccccc1
inactive: [1] | [2] | [3] | [6] | [7] | [9]

N#CC(Br)Br
inactive: [1] | [2] | [3] | [7] | [8] | [9]

OCC(O)CO
inactive: [1] | [2] | [3] | [7] | [9]

CNC(=O)N(C)c1nnc(C(C)(C)C)s1
inactive: [1] | [2] | [3] | [7] | [8] | [9]

CC(C)N(C(=O)SCC(Cl)=C(Cl)Cl)C(C)C
inactive: [1] | [2] | [3] | [7] | [9]

C=CCc1ccc(OC)cc1
inactive: [1] | [2] | [3] | [7] | [9]

CCC(CC)Nc1c([N+](=O)[O-])cc(C)c(C)c1[N+](=O)[O-]
inactive: [1] | [2] | [3] | [6] | [7] | [9]

Nc1ccc(-c2ccc(N)c(N)c2)cc1N
inactive: [1] | [2] | [3] | [7] | [9]
active: [6] 54.3 µM

CCOc1cc(Oc2ccc(C(F)(F)F)cc2Cl)ccc1[N+](=O)[O-]
inactive: [1] | [2] | [3] | [7] | [8] | [9]

COc1ccc(C=O)cc1
inactive: [1] | [2] | [3] | [6] | [7] | [9]

CCCCN(CC)c1c([N+](=O)[O-])cc(C(F)(F)F)cc1[N+](=O)[O-]
inactive: [1] | [2] | [3] | [7] | [8] | [9]

Cc1ccc2c(c1N)C(=O)c1ccccc1C2=O
inactive: [1] | [3] | [5] | [7]
active: [6] 7.61 µM and 9.69 µM

Cc1cccc(N)c1N
inactive: [1] | [2] | [3] | [7] | [8] | [9]

C=CCc1ccc2c(c1)OCO2
inactive: [1] | [2] | [3] | [6] | [7] | [9]

O=C(NC(=O)c1c(F)cccc1F)Nc1ccc(Cl)cc1
inactive: [1] | [2] | [3] | [7] | [8] | [9]

O=[N+]([O-])c1c(Cl)c(Cl)c(Cl)c(Cl)c1Cl
active: [4] 27.2 µM and 27.3 µM
inactive: [1] | [2] | [6] | [7] | [9]
inactive and 43.3 µM (active): [8]

C#CCOS(=O)OC1CCCCC1Oc1ccc(C(C)(C)C)cc1 (stereo not given)
inactive: [1] | [2] | [7]
active: [3] 6.11 µM | [8] 24.4 µM and 54.5 µM | [9] 21.7 µM and 27.3 µM

Cc1ccc(N)c(N)c1
inactive: [1] | [2] | [3] | [7]

CN(C)c1ccc(C(=O)c2ccc(N(C)C)cc2)cc1
inactive: [1] | [2] | [3] | [7] | [8]
inactive and 21.7 µM (active): [9]

Cc1ccc(OP(=O)(Oc2ccc(C)cc2)Oc2ccc(C)cc2)cc1
inactive: [1] | [2] | [3] | [7] | [8] | [9]

COP(=S)(OC)Oc1ccc([N+](=O)[O-])cc1
inactive: [1] | [2] | [3] | [7] | [8] | [9]

CCN(CC)C(=O)SCc1ccc(Cl)cc1
inactive: [1] | [2] | [3] | [7] | [8] | [9]

CCC(C)c1cc([N+](=O)[O-])cc([N+](=O)[O-])c1O (stereo not given)
inactive: [1] | [7]
inactive and 24.3 µM (active): [9]
inactive and 15.4 µM (active): [3]
inactive and 17.2 µM (active): [5]

c1ccc(P(c2ccccc2)c2ccccc2)cc1
inactive: [1] | [2] | [3] | [7] | [8] | [9]

O=[N+]([O-])c1cccc2ccccc12
inactive: [1] | [2] | [3] | [7] | [9]

CCC(C)c1ccc(O)cc1 (stereo not given)
inactive: [1] | [2] | [3] | [7] | [8] | [9]

O=C(O)C(F)(F)C(F)(F)C(F)(F)C(F)(F)C(F)(F)C(F)(F)C(F)(F)F
inactive: [1] | [2] | [3] | [7] | [8] | [9]

N#CCCCl
inactive: [1] | [2] | [3] | [6] | [7] | [9]

Oc1cc(Cl)ccc1Cl
inactive: [1] | [2] | [3] | [7] | [8] | [9]

CC(C)=CC1C(C(=O)OCc2coc(Cc3ccccc3)c2)C1(C)C (stereo not given)
inactive: [1] | [2] | [3] | [7] | [9]

Cc1cc(C)cc(C)c1
inactive: [1] | [2] | [3] | [7] | [9]

CC(C)(C)c1ccccc1O
inactive: [2] | [3] | [6] | [7] | [8] | [9]

Cc1c(COC(=O)[C@@H]2[C@H](/C=C(\Cl)C(F)(F)F)C2(C)C)cccc1-c1ccccc1
inactive: [1] | [2] | [3] | [6] | [7] | [9]
